This is an account of results in ChEMBL document CHEMBL1961873, “Compounds: GSK PKIS; Assays: Nanosyn kinase panel” (2012).

The first test deals with Activated CDC42 kinase 1 (Homo sapiens) (UniProt Q07912). As to conditions: at 0.1 µM.
Sequence of Activated CDC42 kinase 1 (Homo sapiens) (Q07912 whole entry, looked up): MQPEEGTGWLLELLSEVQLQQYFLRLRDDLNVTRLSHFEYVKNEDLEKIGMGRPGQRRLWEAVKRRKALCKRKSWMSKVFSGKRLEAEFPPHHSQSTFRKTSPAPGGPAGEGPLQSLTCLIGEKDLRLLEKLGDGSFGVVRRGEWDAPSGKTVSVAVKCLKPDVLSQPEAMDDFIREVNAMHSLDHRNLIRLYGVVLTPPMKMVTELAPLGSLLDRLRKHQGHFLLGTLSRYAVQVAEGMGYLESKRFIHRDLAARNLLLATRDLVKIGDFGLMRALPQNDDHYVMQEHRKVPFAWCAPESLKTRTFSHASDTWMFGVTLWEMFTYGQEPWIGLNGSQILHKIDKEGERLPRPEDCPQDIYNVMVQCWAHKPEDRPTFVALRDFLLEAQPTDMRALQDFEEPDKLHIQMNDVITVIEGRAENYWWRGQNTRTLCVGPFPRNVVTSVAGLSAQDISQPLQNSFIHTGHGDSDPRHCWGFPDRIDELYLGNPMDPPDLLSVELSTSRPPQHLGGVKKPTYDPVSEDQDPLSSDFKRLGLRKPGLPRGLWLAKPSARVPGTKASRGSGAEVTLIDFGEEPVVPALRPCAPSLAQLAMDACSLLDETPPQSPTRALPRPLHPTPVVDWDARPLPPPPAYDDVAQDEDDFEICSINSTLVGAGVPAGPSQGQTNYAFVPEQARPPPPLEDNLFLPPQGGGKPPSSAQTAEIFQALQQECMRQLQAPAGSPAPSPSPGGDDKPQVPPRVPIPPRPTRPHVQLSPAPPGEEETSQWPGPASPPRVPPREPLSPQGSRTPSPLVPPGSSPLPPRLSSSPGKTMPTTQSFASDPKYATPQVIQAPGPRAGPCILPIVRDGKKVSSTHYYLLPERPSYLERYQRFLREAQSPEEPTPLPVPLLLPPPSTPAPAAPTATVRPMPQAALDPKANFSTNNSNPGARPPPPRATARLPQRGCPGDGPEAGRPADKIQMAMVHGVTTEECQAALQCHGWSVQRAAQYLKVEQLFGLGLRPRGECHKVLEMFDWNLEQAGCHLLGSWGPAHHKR
Take `CNC(=O)c1cncc(/C=C/c2c(C)cccc2C)c1`: the inhibition was 0.76%.

Consider `Clc1ccc(CNc2nccc(-c3cnn4ncccc34)n2)cc1`, for which the inhibition stood at 0.35%.

In the case of `CCS(=O)(=O)c1ccc(OC)c(Nc2ncc(-c3cccc(-c4ccccc4F)c3)o2)c1`, the inhibition turned out to be 1.02%.

As for `Cc1nnc(-c2ccc(C)c(-c3ccc(C(=O)NCc4ccc(Cl)cc4)cc3)c2)o1`, the inhibition was found to be 0.65%.

On to `NCc1ccc(-n2c(-c3nonc3N)nc3cnccc32)cc1`, for which the inhibition was 1.93%.

`C/C(Nc1ccc(S(N)(=O)=O)cc1)=C1/C(=O)Nc2ccccc21`: the inhibition is -1.14%.

Consider `NS(=O)(=O)c1ccc(N/N=C2\C(=O)Nc3ccc(-c4cnco4)cc32)cc1`, for which the inhibition was -0.82%.

Another test has the same target. As to conditions: at 1 µM.
As for `c1ccc(Oc2ccc(Nc3ncc(-c4ccccc4)o3)cc2)cc1`, the inhibition is 2.91%.

Consider `COc1cc(Nc2ncc3c(C)nc(-c4cccc(C(F)(F)F)c4)n3n2)cc(OC)c1OC`, for which the inhibition is 3.69%.

Turning to `COc1cc2ncn(-c3cc(OCc4ccccc4C(F)(F)F)c(C(C)=O)s3)c2cc1OC`, the inhibition came to 3.29%.

Consider `CCc1nccc2c1nc(-c1nonc1N)n2CC`, for which the inhibition is -0.83%.

Regarding `Cc1ccc(NC(=O)c2ccoc2)cc1-c1ccc(C(=O)NCC2CC2)cc1`, the inhibition turned out to be 0.64%.

For `NC(=O)c1ccc(Oc2nccc(-c3c(-c4ccc(F)cc4)ncn3C3CCNCC3)n2)cc1`, the inhibition was determined as 1.67%.

As to `FC(F)(F)c1cccc(Nc2nccc(-c3cnn4nc(-c5ccccc5)ccc34)n2)c1`, the inhibition was determined as 1.15%.

Turning to `O=C(Nc1n[nH]c2cc(-c3ccccc3)ccc12)C1CC1`, the inhibition is 3.97%.

`N#Cc1ccc(Oc2nccc(-c3c(-c4ccc(F)cc4)ncn3C3CCNCC3)n2)cc1`: the inhibition amounted to 2.05%.

Turning to `COc1cc(C)c(N(C)C(=O)CN(C)C)cc1Nc1nc(Nc2cccc(F)c2C(N)=O)c2cc[nH]c2n1`, the inhibition worked out at 0.64%.

In the case of `O=C1Nc2ccccc2/C1=C/Nc1ccc(-n2cncn2)cc1`, the inhibition stood at 2.83%.

For the molecule `CCN(CC)Cc1ccc(Nc2nccc(-c3cnn4ncccc34)n2)cc1`, the inhibition amounted to 3.2%.

For `CN(C)CCOc1ccc(-c2cc(-c3ccc4c(c3)CCC4=NO)c(-c3ccncc3)o2)cc1`, the inhibition came out at 0.17%.

Consider `COc1cc2ncn(-c3cc(OCCc4ccccc4)c(C(N)=O)s3)c2cc1OC`, for which the inhibition is 2.21%.

For `CN(c1ccc(NC(=O)Nc2c(Cl)cccc2Cl)cc1)c1ccnc(Nc2cccc(CS(C)(=O)=O)c2)n1`, the inhibition was found to be 4.21%.

As to `NC(=O)c1cc(-c2ccncc2)cc(-c2ccccc2)c1N`, the inhibition was found to be 7.25%.

For `NC(=O)c1cc(-c2ccc(F)cc2)cc(-c2ccncc2)c1N`, the inhibition is -0.36%.

For the molecule `O=C1Nc2ccc(I)cc2C1=Cc1cc(Br)c(O)c(Br)c1`, the inhibition turned out to be 3.22%.

Consider `O=C(Nc1n[nH]c2nc(-c3ccco3)ccc12)C1CC1`, for which the inhibition was 0.93%.

For the molecule `CN1CCN(CCCNc2nc3ccc(Oc4ccc(NC(=O)Nc5cc(C(F)(F)F)ccc5F)cc4)cc3[nH]2)CC1`, the inhibition was 5.75%.

Turning to `COc1ccc2cc(-c3c(-c4ccncc4)nc(-c4ccc(S(C)(=O)=O)cc4C)n3C)ccc2c1`, the inhibition was found to be 3.77%.

Consider `CN(C)CCCNc1nccc(-c2c(-c3ccc(F)cc3)nn3cc(C(F)(F)F)ccc23)n1`, for which the inhibition was determined as 1.33%.

As to `COc1cc2ncn(-c3cc(OCc4cccs4)c(C(N)=O)s3)c2cc1OC`, the inhibition stood at 9.04%.

Turning to `Nc1nccc(-c2c(-c3ccc(F)cc3)ncn2C2CCC(O)CC2)n1` (centres undefined), the inhibition is 0.4%.

With `O=C(Nc1n[nH]c2nc(-c3ccc(O)cc3)c(Br)cc12)C1CC1`, the inhibition was 3.9%.

Regarding `COc1cc(Nc2ncc3c(C)nc(-c4cccc(Oc5ccccc5)c4)n3n2)cc(OC)c1OC`, the inhibition came out at 1.9%.

Regarding `NS(=O)(=O)c1ccc(Nc2cc(-c3ccc(O)c(F)c3)n[nH]2)cc1`, the inhibition was -1.02%.

`CNC(=O)c1cncc(/C=C/c2c(C)cccc2C)c1`: the inhibition was found to be 9.44%.

In the case of `Clc1ccc(CNc2nccc(-c3cnn4ncccc34)n2)cc1`, the inhibition turned out to be 3.23%.

Turning to `CCS(=O)(=O)c1ccc(OC)c(Nc2ncc(-c3cccc(-c4ccccc4F)c3)o2)c1`, the inhibition came out at 7.85%.

As for `Cc1nnc(-c2ccc(C)c(-c3ccc(C(=O)NCc4ccc(Cl)cc4)cc3)c2)o1`, the inhibition was determined as 0.3%.

On to `NCc1ccc(-n2c(-c3nonc3N)nc3cnccc32)cc1`, for which the inhibition was 5.77%.

As to `C/C(Nc1ccc(S(N)(=O)=O)cc1)=C1/C(=O)Nc2ccccc21`, the inhibition turned out to be 0.65%.

With `NS(=O)(=O)c1ccc(N/N=C2\C(=O)Nc3ccc(-c4cnco4)cc32)cc1`, the inhibition came to 0.92%.

The next test deals with High affinity nerve growth factor receptor (Homo sapiens) (UniProt P04629). The following applies: at 0.1 µM.
Sequence of High affinity nerve growth factor receptor (Homo sapiens) (P04629 33-796 limits assumed): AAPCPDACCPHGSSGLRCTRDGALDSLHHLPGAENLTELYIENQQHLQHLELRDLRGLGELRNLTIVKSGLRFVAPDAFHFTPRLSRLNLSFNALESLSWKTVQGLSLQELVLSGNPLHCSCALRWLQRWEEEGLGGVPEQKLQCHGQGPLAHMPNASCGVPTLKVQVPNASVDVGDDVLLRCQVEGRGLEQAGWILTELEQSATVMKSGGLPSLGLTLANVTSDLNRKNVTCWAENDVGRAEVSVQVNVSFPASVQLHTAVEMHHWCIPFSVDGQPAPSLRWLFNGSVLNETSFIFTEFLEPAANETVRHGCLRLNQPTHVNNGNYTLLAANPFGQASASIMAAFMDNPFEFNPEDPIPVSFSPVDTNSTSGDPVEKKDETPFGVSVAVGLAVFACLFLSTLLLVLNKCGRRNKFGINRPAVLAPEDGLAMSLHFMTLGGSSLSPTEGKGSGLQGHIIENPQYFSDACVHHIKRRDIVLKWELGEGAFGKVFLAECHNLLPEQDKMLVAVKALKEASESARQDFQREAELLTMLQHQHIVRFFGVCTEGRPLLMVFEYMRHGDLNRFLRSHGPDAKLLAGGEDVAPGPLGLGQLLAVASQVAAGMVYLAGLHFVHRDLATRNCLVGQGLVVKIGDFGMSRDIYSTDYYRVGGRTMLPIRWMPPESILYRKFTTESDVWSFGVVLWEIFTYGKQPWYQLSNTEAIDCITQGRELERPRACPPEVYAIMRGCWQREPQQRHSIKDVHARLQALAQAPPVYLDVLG
Take `c1ccc(Oc2ccc(Nc3ncc(-c4ccccc4)o3)cc2)cc1`: the inhibition stood at 1.43%.

As to `COc1cc(Nc2ncc3c(C)nc(-c4cccc(C(F)(F)F)c4)n3n2)cc(OC)c1OC`, the inhibition worked out at 2.69%.

`COc1cc2ncn(-c3cc(OCc4ccccc4C(F)(F)F)c(C(C)=O)s3)c2cc1OC`: the inhibition was determined as 2.3%.

Regarding `Cc1ccc(NC(=O)c2ccoc2)cc1-c1ccc(C(=O)NCC2CC2)cc1`, the inhibition was found to be 2.04%.

`NC(=O)c1ccc(Oc2nccc(-c3c(-c4ccc(F)cc4)ncn3C3CCNCC3)n2)cc1`: the inhibition was found to be 2.53%.

On to `FC(F)(F)c1cccc(Nc2nccc(-c3cnn4nc(-c5ccccc5)ccc34)n2)c1`, for which the inhibition was -0.16%.

Consider `O=C(Nc1n[nH]c2cc(-c3ccccc3)ccc12)C1CC1`, for which the inhibition stood at 2.59%.

Consider `N#Cc1ccc(Oc2nccc(-c3c(-c4ccc(F)cc4)ncn3C3CCNCC3)n2)cc1`, for which the inhibition was 2.46%.

On to `COc1cc(C)c(N(C)C(=O)CN(C)C)cc1Nc1nc(Nc2cccc(F)c2C(N)=O)c2cc[nH]c2n1`, for which the inhibition came out at 1.62%.

With `O=C1Nc2ccccc2/C1=C/Nc1ccc(-n2cncn2)cc1`, the inhibition was found to be 6.94%.

On to `CCN(CC)Cc1ccc(Nc2nccc(-c3cnn4ncccc34)n2)cc1`, for which the inhibition stood at 2.7%.

With `CN(C)CCOc1ccc(-c2cc(-c3ccc4c(c3)CCC4=NO)c(-c3ccncc3)o2)cc1`, the inhibition was -1.52%.

On to `COc1cc2ncn(-c3cc(OCCc4ccccc4)c(C(N)=O)s3)c2cc1OC`, for which the inhibition was 1.42%.

`CN(c1ccc(NC(=O)Nc2c(Cl)cccc2Cl)cc1)c1ccnc(Nc2cccc(CS(C)(=O)=O)c2)n1`: the inhibition is 49.7%.

As to `NC(=O)c1cc(-c2ccncc2)cc(-c2ccccc2)c1N`, the inhibition is 1.66%.

`NC(=O)c1cc(-c2ccc(F)cc2)cc(-c2ccncc2)c1N`: the inhibition was determined as 2.33%.

Consider `O=C1Nc2ccc(I)cc2C1=Cc1cc(Br)c(O)c(Br)c1`, for which the inhibition was 2.97%.

Regarding `O=C(Nc1n[nH]c2nc(-c3ccco3)ccc12)C1CC1`, the inhibition was 4.04%.

Consider `CN1CCN(CCCNc2nc3ccc(Oc4ccc(NC(=O)Nc5cc(C(F)(F)F)ccc5F)cc4)cc3[nH]2)CC1`, for which the inhibition turned out to be 2.88%.

On to `COc1ccc2cc(-c3c(-c4ccncc4)nc(-c4ccc(S(C)(=O)=O)cc4C)n3C)ccc2c1`, for which the inhibition came to 3.75%.

Consider `CN(C)CCCNc1nccc(-c2c(-c3ccc(F)cc3)nn3cc(C(F)(F)F)ccc23)n1`, for which the inhibition was 4.23%.

Take `COc1cc2ncn(-c3cc(OCc4cccs4)c(C(N)=O)s3)c2cc1OC`: the inhibition was -0.38%.

For the molecule `Nc1nccc(-c2c(-c3ccc(F)cc3)ncn2C2CCC(O)CC2)n1` (centres undefined), the inhibition turned out to be 0.87%.

In the case of `O=C(Nc1n[nH]c2nc(-c3ccc(O)cc3)c(Br)cc12)C1CC1`, the inhibition worked out at 4.06%.

As to `COc1cc(Nc2ncc3c(C)nc(-c4cccc(Oc5ccccc5)c4)n3n2)cc(OC)c1OC`, the inhibition was 2.69%.

In the case of `NS(=O)(=O)c1ccc(Nc2cc(-c3ccc(O)c(F)c3)n[nH]2)cc1`, the inhibition worked out at 5.68%.

`CNC(=O)c1cncc(/C=C/c2c(C)cccc2C)c1`: the inhibition came to 3.36%.

As for `Clc1ccc(CNc2nccc(-c3cnn4ncccc34)n2)cc1`, the inhibition is 1.42%.

As to `CCS(=O)(=O)c1ccc(OC)c(Nc2ncc(-c3cccc(-c4ccccc4F)c3)o2)c1`, the inhibition amounted to 6.39%.

With `Cc1nnc(-c2ccc(C)c(-c3ccc(C(=O)NCc4ccc(Cl)cc4)cc3)c2)o1`, the inhibition worked out at 2.65%.

In the case of `NCc1ccc(-n2c(-c3nonc3N)nc3cnccc32)cc1`, the inhibition turned out to be 1.82%.

Turning to `C/C(Nc1ccc(S(N)(=O)=O)cc1)=C1/C(=O)Nc2ccccc21`, the inhibition was determined as 4.48%.

As to `NS(=O)(=O)c1ccc(N/N=C2\C(=O)Nc3ccc(-c4cnco4)cc32)cc1`, the inhibition worked out at 4.49%.

By inhibition is commonly meant the relative decrease from the control value, in per cent.
